Laboratory results: PubChem BioAssay (EPA / NIEHS)
Active and inactive are the calls of the source. Rule for the calls: active = hit-call score of the fitted dose curve at least 0.9, where 1 is the maximum; inactive = score below 0.9.

Assays:
[1] = ATG_GLI_CIS: Attagene CIS-FACTORIAL HepG2 Assay for human Zinc Finger Protein GLI1 (AID 2282945); settings: HepG2, Attagene cis-factorial reporter mRNA, GLI element; actives raise or lower the signal
How it was run: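 Bidirectional curve fits relative to DMSO, using reporter mRNA levels from RT-PCR plus capillary electrophoresis. Cells were HepG2 transiently carrying cis-regulated reporter constructs, harvested 24 h after dosing.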

[2] = ATG_GRE_CIS: Attagene CIS-FACTORIAL HepG2 Assay for human Glucocorticoid Response Elements (GRE) (AID 2282947); settings: HepG2 GRE cis-reporter, Attagene multiplex mRNA; actives raise or lower the signal
How it was run: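 Multiplexed cis-reporter mRNA induction, HepG2, 24 h post-dose. RT-PCR, FAM-labelled, HpaI-digested amplicons by CE. Bidirectional fit vs DMSO.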

[3] = ATG_ISRE_CIS: Attagene CIS-FACTORIAL HepG2 Assay for human Interferon Regulatory Factor 1 (IRF1) binding to an Interferon-Stimulated Response Element (ISRE) (AID 2282948); settings: HepG2 ISRE cis-reporter (Attagene), mRNA transcription readout; actives raise or lower the signal
How it was run: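 Signal reflects induction or loss of ISRE-linked reporter mRNA in transiently transfected HepG2 cells after a 24 h treatment, detected by fluorescent RT-PCR fragments on capillary electrophoresis and normalised to DMSO.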

[4] = ATG_M_32_CIS: Attagene CIS-FACTORIAL HepG2 Assay for M32 Transcription Factor (Internal Marker) (AID 2282949); settings: HepG2 Attagene cis-factorial M32 reporter, mRNA; actives raise or lower the signal;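 note: background control marker of the multiplexed CIS panel rather than a real target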
How it was run: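 Transient MRTU transfection of HepG2; 24 h compound treatment; TriZol RNA, oligo(dT) RT, reporter PCR, 6-FAM primer extension, HpaI cut, CE. Gain/loss of signal vs DMSO.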

[5] = ATG_M_06_CIS: Attagene CIS-FACTORIAL HepG2 Assay for M06 Transcription Factor (Internal Marker) (AID 2282950); settings: HepG2 Attagene CIS-FACTORIAL M06 internal marker reporter; actives raise or lower the signal
How it was run: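 Cells (HepG2, transiently carrying cis-driven reporter units) receive chemical for 24 h before RNA isolation. Reporter cDNA is PCR-amplified, FAM-labelled by primer extension, HpaI-digested and sized on a capillary analyser.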

[6] = target: Hypoxia-inducible factor 1-alpha (Homo sapiens) (UniProt Q16665); test: ATG_HIF1a_CIS: Attagene CIS-FACTORIAL HepG2 Assay for human Hypoxia Inducible Factor 1 (HIF1A) (AID 2282951); settings: HepG2 Attagene cis-factorial HIF1a reporter transcription; actives raise or lower the signal
Chain of Hypoxia-inducible factor 1-alpha (Homo sapiens) (Q16665 whole entry, looked up): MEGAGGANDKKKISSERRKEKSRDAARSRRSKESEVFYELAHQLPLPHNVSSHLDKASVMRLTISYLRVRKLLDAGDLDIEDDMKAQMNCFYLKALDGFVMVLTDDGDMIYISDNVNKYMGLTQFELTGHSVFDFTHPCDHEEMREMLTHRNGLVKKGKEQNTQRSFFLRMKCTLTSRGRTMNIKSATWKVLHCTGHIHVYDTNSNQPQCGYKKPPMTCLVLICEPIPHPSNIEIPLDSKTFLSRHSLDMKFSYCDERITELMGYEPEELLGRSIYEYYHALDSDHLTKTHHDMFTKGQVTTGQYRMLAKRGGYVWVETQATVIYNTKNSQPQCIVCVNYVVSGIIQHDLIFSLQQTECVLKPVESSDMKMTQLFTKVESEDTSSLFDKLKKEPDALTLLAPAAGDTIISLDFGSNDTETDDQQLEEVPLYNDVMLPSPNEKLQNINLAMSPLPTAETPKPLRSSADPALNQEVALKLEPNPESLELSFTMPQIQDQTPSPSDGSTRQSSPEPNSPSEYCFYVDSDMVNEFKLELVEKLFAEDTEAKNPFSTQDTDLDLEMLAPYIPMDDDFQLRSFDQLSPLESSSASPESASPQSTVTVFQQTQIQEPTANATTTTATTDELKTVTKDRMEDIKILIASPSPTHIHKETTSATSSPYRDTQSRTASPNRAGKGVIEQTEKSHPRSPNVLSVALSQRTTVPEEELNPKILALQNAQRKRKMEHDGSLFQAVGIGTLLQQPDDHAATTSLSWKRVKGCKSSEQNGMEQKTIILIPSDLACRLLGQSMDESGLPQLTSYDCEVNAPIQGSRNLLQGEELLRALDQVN
How it was run: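 HepG2 cells transiently transfected with multiplexed cis-promoter reporter units; reporter mRNA read 24 h after dosing by RT-PCR, 6-FAM primer-extension labelling, HpaI digestion and capillary electrophoresis. Bidirectional fit versus DMSO baseline.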

[7] = target: Heat shock factor protein 1 (Homo sapiens) (UniProt Q00613); test: ATG_HSE_CIS: Attagene CIS-FACTORIAL HepG2 Assay for human Heat Shock Transcription Factor 1 (HSE) (AID 2282953); settings: HepG2 HSE cis-reporter, Attagene RNA transcription; actives raise or lower the signal
Chain of Heat shock factor protein 1 (Homo sapiens) (Q00613 whole entry, looked up): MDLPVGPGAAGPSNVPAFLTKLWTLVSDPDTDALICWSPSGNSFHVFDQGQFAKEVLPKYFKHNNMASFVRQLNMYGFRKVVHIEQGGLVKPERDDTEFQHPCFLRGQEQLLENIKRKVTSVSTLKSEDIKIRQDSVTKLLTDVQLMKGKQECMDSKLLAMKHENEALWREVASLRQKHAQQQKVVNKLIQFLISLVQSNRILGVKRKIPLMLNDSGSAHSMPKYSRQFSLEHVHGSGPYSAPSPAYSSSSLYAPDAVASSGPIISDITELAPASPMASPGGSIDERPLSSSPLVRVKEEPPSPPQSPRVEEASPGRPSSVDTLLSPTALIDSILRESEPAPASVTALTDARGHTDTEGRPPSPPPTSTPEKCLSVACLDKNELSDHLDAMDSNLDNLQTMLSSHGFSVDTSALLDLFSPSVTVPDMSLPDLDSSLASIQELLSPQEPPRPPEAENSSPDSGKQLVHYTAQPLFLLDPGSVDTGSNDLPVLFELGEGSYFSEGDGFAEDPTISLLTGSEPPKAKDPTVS
How it was run: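 Liver-derived HepG2 cells carry transiently introduced multiple reporter units governed by cis promoters. Reporter RNA measured 24 h post-dose through reverse transcription, PCR amplification, fluorescent labelling and capillary electrophoresis, normalised to DMSO.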

[8] = ATG_MRE_CIS: Attagene CIS-FACTORIAL HepG2 Assay for human Metal Responsive Element (MRE) (AID 2282954); settings: HepG2 MRE cis-reporter transcription, Attagene multiplex; actives raise or lower the signal
How it was run: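 Multiplexed cis-reporter assay in human HepG2 liver cells, 24 h incubation with test chemical. Reporter transcripts measured by RT-PCR and capillary electrophoresis; values from bidirectional curve fitting versus DMSO.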

[9] = ATG_PBREM_CIS: Attagene CIS-FACTORIAL HepG2 Assay for human Phenobarbital-responsive Enhancer Module (PBREM) (AID 2282955); settings: HepG2 PBREM cis-reporter, Attagene multiplexed transcription; actives raise or lower the signal
How it was run: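 HepG2 cells transiently transfected with multiple cis-regulated reporter transcription units; endogenous factor activity at the PBREM element measured as reporter mRNA 24 h after dosing, via RT-PCR and capillary electrophoresis of fluorescent fragments; bidirectional fitting versus DMSO.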

[10] = ATG_PXRE_CIS: Attagene CIS-FACTORIAL HepG2 Assay for human Pregnane X Receptor Element (PXRE) (AID 2282957); settings: HepG2 Attagene CIS-FACTORIAL PXRE reporter, mRNA; actives raise or lower the signal
How it was run: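 Read-out: fluorescence of reporter-specific RT-PCR products resolved by capillary electrophoresis, fitted bidirectionally relative to DMSO. Human HepG2 liver cells carried transfected cis-promoter reporter units and were exposed to chemicals for 24 h.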

[11] = ATG_PPRE_CIS: Attagene CIS-FACTORIAL HepG2 Assay for human Peroxisome Proliferator-activated Response Element (PPRE) (AID 2282958); settings: HepG2 PPRE cis-element reporter, Attagene transcription factor profiling; actives raise or lower the signal
How it was run: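 HepG2 cells transiently transfected with multiplexed cis-element reporter units measure endogenous transcription factor activity. After 24 h compound exposure, reporter mRNA is quantified by RT-PCR, 6-FAM labeling, HpaI digestion and capillary electrophoresis; bidirectional fits are made against DMSO baseline.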

[12] = ATG_RORE_CIS: Attagene CIS-FACTORIAL HepG2 Assay for human RAR-related Orphan Receptor Element (RORE) (AID 2282959); settings: HepG2 Attagene cis-factorial RORE reporter, mRNA; actives raise or lower the signal
How it was run: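 HepG2 cells transiently transfected with multiple cis-element reporter transcription units, exposed to chemical for 24 h. Reporter mRNA quantified by RT-PCR, 6-FAM primer-extension labeling, HpaI digestion and capillary electrophoresis; bidirectional fit versus DMSO baseline.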

[13] = ATG_Sox_CIS: Attagene CIS-FACTORIAL HepG2 Assay for human SRY-box transcription factor (SOX) (AID 2282960); settings: HepG2 Attagene cis-factorial SOX reporter, mRNA; actives raise or lower the signal
How it was run: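 HepG2 cells transiently transfected with cis-element-driven multiple reporter transcription units, dosed 24 h; reporter mRNA measured by RT-PCR, FAM labelling, HpaI digestion and capillary electrophoresis. Bidirectional fit versus DMSO baseline.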

[14] = target: Transcription factor Sp1 (Homo sapiens) (UniProt P08047); test: ATG_Sp1_CIS: Attagene CIS-FACTORIAL HepG2 Assay for human Specificity Protein 1 (Sp1) (AID 2282961); settings: HepG2 Sp1 cis-reporter transcription, actives raise or lower the signal
Chain of Transcription factor Sp1 (Homo sapiens) (P08047 whole entry, looked up): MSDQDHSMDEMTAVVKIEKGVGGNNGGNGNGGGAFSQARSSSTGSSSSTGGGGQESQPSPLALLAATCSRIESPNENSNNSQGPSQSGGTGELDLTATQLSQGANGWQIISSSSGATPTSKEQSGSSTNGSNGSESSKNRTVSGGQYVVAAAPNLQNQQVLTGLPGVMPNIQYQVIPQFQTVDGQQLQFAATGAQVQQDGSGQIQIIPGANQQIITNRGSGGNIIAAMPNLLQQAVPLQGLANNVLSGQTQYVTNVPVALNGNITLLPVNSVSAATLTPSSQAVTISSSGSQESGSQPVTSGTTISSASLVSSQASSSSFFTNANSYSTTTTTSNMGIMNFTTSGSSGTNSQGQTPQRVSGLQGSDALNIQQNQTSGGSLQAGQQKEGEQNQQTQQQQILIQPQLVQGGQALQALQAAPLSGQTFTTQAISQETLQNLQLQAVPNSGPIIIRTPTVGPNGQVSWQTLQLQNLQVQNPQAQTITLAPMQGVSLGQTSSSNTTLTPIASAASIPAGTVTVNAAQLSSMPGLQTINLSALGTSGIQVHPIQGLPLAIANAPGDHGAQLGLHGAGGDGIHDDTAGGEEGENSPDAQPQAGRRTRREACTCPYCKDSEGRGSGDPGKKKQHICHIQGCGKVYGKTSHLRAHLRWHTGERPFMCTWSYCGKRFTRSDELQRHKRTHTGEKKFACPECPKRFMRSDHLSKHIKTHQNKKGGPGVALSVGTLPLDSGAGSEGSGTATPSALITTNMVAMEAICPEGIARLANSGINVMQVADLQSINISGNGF
How it was run: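 HepG2 cells transiently transfected with multiple reporter transcription units driven by cis-regulatory elements; Sp1-responsive reporter mRNA measured 24 h after dosing by RT-PCR and capillary electrophoresis fluorescence, fitted bidirectionally against DMSO baseline.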

[15] = ATG_SREBP_CIS: Attagene CIS-FACTORIAL HepG2 Assay for human Sterol Regulatory Element Binding (SREBP) (AID 2282962); settings: HepG2 Attagene cis-factorial SREBP reporter, mRNA; actives raise or lower the signal
How it was run: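 Values derive from bidirectional curve fitting with DMSO as baseline. The underlying measurement is reporter mRNA from cis-element-regulated units in transiently transfected HepG2, quantified by RT-PCR and capillary electrophoresis after 24 h exposure.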

[16] = target: Signal transducer and activator of transcription 3 (Homo sapiens) (UniProt P40763); test: ATG_STAT3_CIS: Attagene CIS-FACTORIAL HepG2 Assay for human Signal Transducer and Activator of Transcription 3 (STAT3) (AID 2282963); settings: HepG2, Attagene cis-factorial STAT3 reporter transcription; actives raise or lower the signal
Chain of Signal transducer and activator of transcription 3 (Homo sapiens) (P40763 whole entry, looked up): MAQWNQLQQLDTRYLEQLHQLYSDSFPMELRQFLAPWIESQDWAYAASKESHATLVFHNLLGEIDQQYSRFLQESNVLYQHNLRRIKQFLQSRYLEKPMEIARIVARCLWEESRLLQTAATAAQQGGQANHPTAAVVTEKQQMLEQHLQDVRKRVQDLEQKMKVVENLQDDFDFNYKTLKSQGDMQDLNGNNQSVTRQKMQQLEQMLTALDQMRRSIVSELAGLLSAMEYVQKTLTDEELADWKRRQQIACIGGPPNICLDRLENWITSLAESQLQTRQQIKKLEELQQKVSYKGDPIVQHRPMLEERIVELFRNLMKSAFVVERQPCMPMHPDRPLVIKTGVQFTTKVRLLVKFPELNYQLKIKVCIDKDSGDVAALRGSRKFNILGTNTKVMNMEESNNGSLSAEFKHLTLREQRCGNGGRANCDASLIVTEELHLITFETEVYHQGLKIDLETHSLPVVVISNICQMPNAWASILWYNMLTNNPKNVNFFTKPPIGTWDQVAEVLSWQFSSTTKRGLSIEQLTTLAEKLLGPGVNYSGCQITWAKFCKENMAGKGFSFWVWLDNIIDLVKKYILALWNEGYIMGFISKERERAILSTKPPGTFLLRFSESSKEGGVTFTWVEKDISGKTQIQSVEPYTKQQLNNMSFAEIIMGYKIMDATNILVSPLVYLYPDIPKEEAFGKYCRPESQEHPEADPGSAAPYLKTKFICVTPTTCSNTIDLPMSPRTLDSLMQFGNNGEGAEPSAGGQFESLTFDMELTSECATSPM
How it was run: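 Cis-factorial format: endogenous transcription factors in HepG2 drive transfected reporter units. After 24 h treatment, reporter RNA was reverse-transcribed, amplified, FAM-labelled and HpaI-digested before CE analysis; activity scored in both directions against DMSO.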

[17] = ATG_TA_CIS: Attagene CIS-FACTORIAL HepG2 Assay for human TA Basal Promoter (AID 2282964); settings: HepG2 Attagene CIS-factorial TA basal promoter reporter; actives raise or lower the signal
How it was run: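 Background internal-marker endpoint from a 52-component HepG2 cis-reporter panel. Cells treated 24 h; reporter transcripts quantified via RT-PCR and CE fluorescence against DMSO baseline.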

[18] = target: Paired box protein Pax-6 (Homo sapiens) (UniProt P26367); test: ATG_Pax6_CIS: Attagene CIS-FACTORIAL HepG2 Assay for human Paired Box 6 (PAX6) (AID 2282956); settings: HepG2 CIS-FACTORIAL PAX6 reporter transcription, RNA readout; actives raise or lower the signal
Chain of Paired box protein Pax-6 (Homo sapiens) (P26367 whole entry, looked up): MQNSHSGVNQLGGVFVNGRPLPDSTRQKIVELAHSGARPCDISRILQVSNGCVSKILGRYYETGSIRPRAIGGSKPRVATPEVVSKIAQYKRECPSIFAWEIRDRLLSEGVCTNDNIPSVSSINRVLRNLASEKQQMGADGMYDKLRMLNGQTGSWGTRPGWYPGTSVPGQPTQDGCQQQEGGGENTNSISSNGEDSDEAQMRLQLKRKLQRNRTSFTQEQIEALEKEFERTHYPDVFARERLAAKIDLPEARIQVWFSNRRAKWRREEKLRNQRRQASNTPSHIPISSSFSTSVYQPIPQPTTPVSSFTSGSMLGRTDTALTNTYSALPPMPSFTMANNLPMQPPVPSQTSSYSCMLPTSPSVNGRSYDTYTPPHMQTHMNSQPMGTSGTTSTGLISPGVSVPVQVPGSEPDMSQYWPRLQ
How it was run: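 Values derive from bidirectional curve fitting of reporter mRNA signal relative to DMSO. HepG2 cells bearing transfected cis-regulated MRTUs were exposed for 24 h; transcripts were read by RT-PCR and capillary electrophoresis.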

[19] = target: Hepatocyte nuclear factor 6 (Homo sapiens) (UniProt Q9UBC0); test: ATG_HNF6_CIS: Attagene CIS-FACTORIAL HepG2 Assay for human Hepatocyte Nuclear Factor 6 (HNF6) (AID 2282952); settings: HepG2 Attagene cis-factorial HNF6 reporter transcription; actives raise or lower the signal
Chain of Hepatocyte nuclear factor 6 (Homo sapiens) (Q9UBC0 whole entry, looked up, the tested form may be a part): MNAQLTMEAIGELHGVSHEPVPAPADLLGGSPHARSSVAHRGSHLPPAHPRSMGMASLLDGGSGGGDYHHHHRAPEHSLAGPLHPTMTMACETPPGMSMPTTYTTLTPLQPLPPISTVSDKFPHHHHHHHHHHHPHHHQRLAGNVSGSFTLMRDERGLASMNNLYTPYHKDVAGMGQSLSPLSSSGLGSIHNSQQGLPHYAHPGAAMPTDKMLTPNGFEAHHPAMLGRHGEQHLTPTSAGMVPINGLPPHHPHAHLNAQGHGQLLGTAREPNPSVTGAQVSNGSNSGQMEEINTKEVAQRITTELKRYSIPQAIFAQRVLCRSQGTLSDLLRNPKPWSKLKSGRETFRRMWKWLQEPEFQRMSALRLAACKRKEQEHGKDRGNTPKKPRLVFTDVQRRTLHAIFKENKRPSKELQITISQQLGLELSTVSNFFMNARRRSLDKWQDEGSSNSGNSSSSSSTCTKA
How it was run: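 Readout: fluorescent reporter-transcript fragments resolved by capillary electrophoresis after RT-PCR, reflecting endogenous factor activity in transfected HepG2. Exposure 24 h. Gain or loss of signal fitted bidirectionally against DMSO.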

Measured: outcome

CCOC(=O)CC(C)C
not listed: [18] | [19]
inactive: all other assays above

CCCCOC(=O)C(C)OC(=O)CCC (stereo not given)
not listed: [9] | [14] | [19]
inactive: all other assays above

O=C1CCCCCCCCCCCC(=O)OCCO1
not listed: [9] | [16] | [19]
inactive: all other assays above

CC(=O)c1cccnc1
not listed: [7] | [18]
inactive: all other assays above

CC1(C)CC(N)CC(C)(CN)C1 (stereo not given)
not listed: [9] | [15] | [19]
inactive: all other assays above

C=C(C)C(=O)OCCC[Si](OC)(OC)OC
not listed: [9] | [15] | [18]
inactive: all other assays above

CCCC[N+](C)(CCCC)CCCC
not listed: [7] | [14] | [15] | [16]
inactive: all other assays above

CC(C)(O)C(=O)c1ccc(OCCO)cc1
not listed: [9] | [19]
inactive: all other assays above
